In the supplement of paper PMC6555819:

Experiments:
Experiment in all cases: PBM binding z-score (relative to random genomic background probes); higher = stronger binding; sequences stand for … in GC…GCGATTGACAGCGTAGAATGAAGG
[1] = system: FXR:RXRa (NR concentration 270 nM, RXRa partner concentration 90 nM)
Procedure, shortened: (§1)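 Antibodies against each partner of ligand-free nuclear receptor dimers (one per run) detected binding on custom Agilent 4×180K protein-binding microarrays after 1 h incubation. The double-stranded probes had 34-nt variable regions carrying direct-repeat seeds, single-nucleotide variants, half-site ablations and random human genomic background sequences. Binding z-scores, from regression-normalized fluorescence, use the random background probes as reference.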

[2] = system: LXRa:RXRa (NR concentration 270 nM, RXRa partner concentration 90 nM)
Procedure, shortened: as §1

[3] = system: LXRa homodimer (NR concentration 270 nM)
Procedure, shortened: as §1

[4] = system: LXRb:RXRa (NR concentration 270 nM, RXRa partner concentration 90 nM)
Procedure, shortened: as §1

[5] = system: LXRb homodimer (NR concentration 270 nM)
Procedure, shortened: as §1

[6] = system: PPARa:RXRa (NR concentration 270 nM, RXRa partner concentration 90 nM)
Procedure, shortened: as §1

[7] = system: PPARg:RXRa (NR concentration 180 nM, RXRa partner concentration 90 nM)
Procedure, shortened: as §1

[8] = system: PPARg:RXRa 270nM:90nM, anti-RXR (NR concentration 270 nM, RXRa partner concentration 90 nM)
Procedure, shortened: as §1

[9] = system: PPARg:RXRa 30nM:10nM, anti-RXR (NR concentration 30 nM, RXRa partner concentration 10 nM)
Procedure, shortened: as §1

[10] = system: PPARg:RXRa 90nM:30nM, anti-RXR (NR concentration 90 nM, RXRa partner concentration 30 nM)
Procedure, shortened: as §1

Row | Sequence | PBM binding z-score [1] | PBM binding z-score [2] | PBM binding z-score [3] | PBM binding z-score [4] | PBM binding z-score [5] | PBM binding z-score [6] | PBM binding z-score [7] | PBM binding z-score [8] | PBM binding z-score [9] | PBM binding z-score [10]
1 | GCATATAGGTAATACAAGATGAAAGTCCGATTGT | 0.0179 | -0.186 | -0.106 | -0.218 | -0.326 | 0.682 | 1.32 | 0.766 | 0.378 | 0.376
2 | CAAACTAGGTCAACGTCAAAGTCGGTTTGTGCCA | 3.78 | 2.64 | 0.425 | 1.92 | 0.247 | 5.24 | 8.49 | 6.68 | 4.95 | 6.72
3 | CCTTCCGGGTCACTCCAGGTTATAGCATCGGAGT | 4.29 | 7.37 | 1.67 | 5.1 | 0.22 | 4.38 | 4.22 | 4.36 | 1.22 | 3.15
4 | GGAATGAGGGCATTCGAGTTGATAGCATGGCGAT | 1.71 | 2.3 | -0.453 | 0.478 | -0.43 | 2.13 | 1.46 | 1.52 | 0.439 | 1.05
5 | TCATATAGGTAACCAGGTGAAAGTCCGTAAGTTA | 0.67 | 0.846 | 0.139 | 1.04 | 0.073 | 2.95 | 4.7 | 4.35 | 4.08 | 4.4
6 | GCATATAGGTAATACAATGTGAAAGTCCGATTGT | 0.12 | -0.102 | 0.125 | -0.0369 | -0.0471 | 0.701 | 1.29 | 0.561 | 0.448 | 0.672
7 | TCTTGTAGATCAACAGGAGGTTAGGAAAGATCGA | -0.355 | -0.0525 | -0.326 | 0.179 | -0.324 | 0.641 | -0.123 | 1.06 | 2.59 | 1.79
8 | TCTTGTAGATCAACAAGAGGTTAAGAAAGATCGA | 0.445 | 2.13 | 0.311 | 1.41 | -0.334 | 1.96 | 0.437 | 1.19 | 2.15 | 1.59
9 | CCTACTAGGCCAAAAAGGTCATTGATGCCGATAA | 3.79 | 4.67 | 3.6 | 4.54 | 0.985 | 4.84 | 3.56 | 4.24 | 1.54 | 3.67
10 | CCTACTTGGCCATCAGGTCATTGATATCAACGTT | 2.95 | 1.81 | 2.06 | 2.21 | 0.454 | 2.12 | 0.623 | 1.36 | 0.665 | 1.13
11 | TCGAGTAGGTAAGGGGCATTCAGAATGGCGTCGA | -0.106 | -0.02 | -0.436 | 0.42 | -0.693 | 0.747 | 0.463 | 1.71 | 1.19 | 1.41
12 | GCAGCTAGGTCAACTGATGGTCAGCTAAAGCTCG | 3.76 | 2.29 | -0.24 | 1.56 | -0.578 | 3.37 | 2.48 | 3.01 | 0.457 | 1.89
13 | TATAGTTGGTCACGGAGGTCACACACGACGGGTA | 3.47 | 3.92 | 3.29 | 3.47 | 1.25 | 4.09 | 4.49 | 3.8 | 1.92 | 3.19
14 | CAAACTAGGTCACAGAGGTCAAAGACCGTGCGTA | 7.36 | 6.53 | 6.56 | 5.93 | 1.73 | 6.52 | 10.5 | 8.43 | 6.84 | 8.38
15 | CCTTACGGGTCACTGACAAGTTATAGCATTTGGA | 5.46 | 3.31 | 0.0997 | 3.2 | 0.134 | 4.9 | 4.26 | 4.4 | 1.41 | 3.45
16 | CCTACTAGTTGACCATAAGGGCAACCGAAGCTCG | 0.832 | 0.281 | 0.276 | 0.306 | 0.518 | 0.516 | 0.418 | 0.311 | -0.164 | 0.0805
17 | TTACCAAGGTGAGCTGTGGTCGTTGATCCAACTC | 0.0539 | -0.153 | -0.583 | -0.347 | -1.27 | 0.301 | -0.403 | 0.0963 | -0.507 | 0.106
18 | CCTAGCAGGTCAATCTGGGTCACTCAAGGCTTGA | 5.49 | 6.27 | 1.3 | 4.34 | 0.627 | 4.97 | 4.83 | 5.3 | 2.13 | 4.43
19 | CGTCCAAGGTCAATGCTAGGTCAGTCAAAGCATT | 6.9 | 5.33 | 3 | 4.39 | 0.815 | 4.98 | 4 | 4.84 | 1.11 | 3.32
20 | AGAATGAGGTTATACGTAGATCAGGGACGAAAGT | 2.37 | 1.79 | 0.0917 | 1.55 | -0.0358 | 3.23 | 1.83 | 2 | 0.651 | 1.6
21 | TCATATAAGTAAAGGTGAAAGTCGAACGATATGA | 1 | 1.25 | -0.151 | 1.26 | -0.205 | 2.77 | 1.98 | 2.93 | 3.99 | 3.46
22 | TCATATAGGTAATACACGTGAAAGTCGGCATCTA | 1.26 | 0.929 | 0.413 | 1.06 | 0.455 | 1.13 | 1.1 | 2.03 | 3.93 | 2.92
23 | ATCTCCAGGTAACCAAGTTCAGTGAATGCCGAAC | 0.454 | 0.776 | 1.02 | 0.753 | 0.946 | 0.696 | 0.227 | 0.427 | 0.0617 | 0.231
